The inhibition is the change of the read-out against control, counted positive when it falls.

Values without a mark were called inactive. The source made the active and inactive calls.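 How the source made its calls, unless noted: active means compounds lowering colon cancer cell viability after pretreatment blocking the GSK3B kinase; inactive means the rest.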

The values that follow come from PubChem BioAssay.

Experiment [1] in a line: stimulators of insulin release from INS-1E, primary screen, cell-based, 5 mM glucose, NPC library (AID 1117329;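 active means compound raises insulin release from rat beta cells at 5 mM glucose, no numeric limit stated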). The settings on record: rat INS-1E insulin secretion, at 10 µM, hits give high values.
The nature of experiment [2]: growth inhibition of GSK3B-pretreated HCT116 cells – cell-based, CellTiter-Glo, 0.2 to 20 µM (AID 1117336). As to conditions: HCT116 viability after GSK3B inhibitor, at 20 µM, hits give high values. Background: ATP-based viability assays read luminescence as a measure of living cells.
Experiment [3] in a line: inhibition of endothelial tube formation, primary screen, imaging, VEGF stimulated, CD31 staining, tube area, NPC library (AID 1117340;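 active means compound that reduces growth-factor-driven endothelial tube area in a mixed cell culture, no cutoff stated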). As to conditions: VEGF-stimulated ADSC/ECFC co-culture, at 10 µM, hits give high values.
The nature of experiment [4]: GLP1 release stimulators, primary, NCI-H716, NPC library (AID 1117341;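 active means compound raises GLP1 secretion from the human gut endocrine cells, with no numeric limit stated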). The settings on record: NCI-H716 cells, at 10 µM, hits give high values.
A short description of experiment [5]: HCT116 colon cancer cell growth inhibition, primary screen, CellTiter-Glo luminescence, NPC library (AID 1117342;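 active means compounds that lower survival of HCT116 colon cancer cells in the luminescence readout, no numeric limit stated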). The settings on record: at 20 µM (top of the series).
Experiment [6] can be described thus: reduced SW480 viability measured with CellTiter-Glo, NPC library, primary (AID 1117343;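 active means compounds that lower viability of the colon cancer cells in the luminescence readout, with no numeric limit stated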). The settings on record: CellTiter-Glo luminescence; at 20 µM (top of the series).
The nature of experiment [7]: NPC library primary testing for decreased DLD-1 cell viability via CellTiter-Glo (AID 1117346;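 active means compounds that lower survival of DLD-1 colon cancer cells in the luminescence readout, no cutoff given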). The settings on record: DLD-1 viability, CellTiter-Glo luminescence; at 20 µM (top of the series).
Experiment [8] has as its target 6-phosphogluconate dehydrogenase, decarboxylating (Homo sapiens) (UniProt P52209). The experiment is described as follows: inhibition of human phosphogluconate dehydrogenase – biochemical, recombinant enzyme, NADPH absorbance, primary screen (AID 1159550;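 active means at least 20% inhibition of 6-phosphogluconate dehydrogenase activity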). The settings on record: recombinant 6PGD, NADPH absorbance 341 nm; at 10 µM; hits give high values.

Sequence of 6-phosphogluconate dehydrogenase, decarboxylating (Homo sapiens) (P52209 whole entry, looked up): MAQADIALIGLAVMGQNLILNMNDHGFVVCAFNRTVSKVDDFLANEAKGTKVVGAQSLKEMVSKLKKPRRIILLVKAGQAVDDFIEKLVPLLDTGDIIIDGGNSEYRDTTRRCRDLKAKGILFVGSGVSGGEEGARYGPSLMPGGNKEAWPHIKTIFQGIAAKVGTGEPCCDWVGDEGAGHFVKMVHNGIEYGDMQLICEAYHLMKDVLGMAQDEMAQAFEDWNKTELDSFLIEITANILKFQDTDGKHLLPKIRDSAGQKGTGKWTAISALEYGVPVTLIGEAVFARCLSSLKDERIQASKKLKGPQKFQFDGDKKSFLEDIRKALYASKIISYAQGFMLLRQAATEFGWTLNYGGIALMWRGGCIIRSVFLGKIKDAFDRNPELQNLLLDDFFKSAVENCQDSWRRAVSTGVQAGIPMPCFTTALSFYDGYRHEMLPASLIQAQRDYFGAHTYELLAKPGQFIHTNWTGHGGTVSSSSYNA

As to `Cc1nc2sccn2c(=O)c1CCN1CCC(=C(c2ccc(F)cc2)c2ccc(F)cc2)CC1`, the insulin secretion stimulation in experiment [1] is 2%. Further, the viability decrease in experiment [2] was 86.2% (active). Also, the tube area decrease in experiment [3] was 28.7%. Further, the GLP1 secretion stimulation in experiment [4] was 10.9%. In addition, in experiment [5], the inhibition of viability was 90.6% (active). Besides, the values for the viability decrease (inhibition) in experiment [6] and in experiment [7] were 133% (active) and 105% (active), respectively. Moreover, in experiment [8], the inhibition was 13.5%.
In the case of `NC(=O)c1ncn([C@@H]2O[C@H](CO)[C@@H](O)[C@H]2O)c1O`, in experiment [1], the insulin secretion stimulation was -2.6%. In addition, in experiment [2], the viability decrease was -1.75%. Further, the tube area decrease in experiment [3] is 3.8%. Also, the GLP1 secretion stimulation in experiment [4] is 2.6%. For the same compound, in experiment [5], the inhibition of viability was -13.1%. For the same compound, the viability decrease (inhibition) was 2.7% in experiment [6] and 4.7% in experiment [7]. For the same compound, the inhibition in experiment [8] is 1.32%.
Turning to `C[C@@H]1CC[C@@]2(OC1)O[C@H]1C[C@H]3[C@@H]4CC[C@H]5C[C@@H](O)CC[C@]5(C)[C@H]4CC(=O)[C@]3(C)[C@H]1[C@@H]2C`, the insulin secretion stimulation in experiment [1] is 3.2%. Besides, in experiment [2], the viability decrease is 13.4%. The tube area decrease in experiment [3] was -13.1%. Further, in experiment [4], the GLP1 secretion stimulation was -3.1%. Moreover, the inhibition of viability in experiment [5] was 4.27%. Moreover, the figures for the viability decrease (inhibition) in experiment [6] and in experiment [7] were 7.5% and 3.7%, respectively. Further, in experiment [8], the inhibition is 14.9%.
Consider `CC(C)(C)CC(C)(C)c1ccc(O)c(Cc2ccc(Cl)cc2Cl)c1`, for which the insulin secretion stimulation in experiment [1] was 4.4% (active). The viability decrease in experiment [2] was 99.3% (active). In addition, the tube area decrease in experiment [3] was 108% (active). Besides, in experiment [4], the GLP1 secretion stimulation is 117% (active). For the same compound, in experiment [5], the inhibition of viability is 100% (active). For the same compound, the results for the viability decrease (inhibition) in experiment [6] and in experiment [7] were 120% (active) and 102% (active), respectively. In experiment [8], the inhibition is -15.2%.
`CCCCN(CCCC)CCCOC(=O)c1ccc(N)cc1`: the insulin secretion stimulation in experiment [1] is 0.7%. In experiment [2], the viability decrease was -47.6%. The tube area decrease in experiment [3] is 18.7%. In experiment [4], the GLP1 secretion stimulation was 0.7%. Also, the inhibition of viability in experiment [5] is 15%. Besides, the viability decrease (inhibition) was 21.3% in experiment [6] and -4.6% in experiment [7]. Moreover, the inhibition in experiment [8] is -3.82%.
Turning to `Cn1c(=O)c2c(ncn2CCO)n(C)c1=O`, the insulin secretion stimulation in experiment [1] was 1.4%. Besides, the viability decrease in experiment [2] was 15.8%. For the same compound, the tube area decrease in experiment [3] was -12.3%. For the same compound, the GLP1 secretion stimulation in experiment [4] is -0.6%. Further, the inhibition of viability in experiment [5] is -8%. In addition, the viability decrease (inhibition) was -1.2% in experiment [6] and -21.2% in experiment [7]. Besides, the inhibition in experiment [8] is -5.12%.
Take `CC(C)(Oc1ccc(Cl)cc1)C(=O)O`: in experiment [1], the insulin secretion stimulation was -2.3%. The viability decrease in experiment [2] was -12.6%. Moreover, the tube area decrease in experiment [3] was -2.8%. Moreover, in experiment [4], the GLP1 secretion stimulation is 4.6%. Also, in experiment [5], the inhibition of viability was 13.2%. Moreover, the viability decrease (inhibition) is 12.2% in experiment [6] and -5.25% in experiment [7]. Also, the inhibition in experiment [8] is -17.2%.
On to `NC[C@H](O)c1ccc(O)c(O)c1`, for which, in experiment [1], the insulin secretion stimulation was 0.1%. The viability decrease in experiment [2] was 31.8%. The tube area decrease in experiment [3] was -25.8%. Moreover, in experiment [4], the GLP1 secretion stimulation is 3.6%. In experiment [5], the inhibition of viability was 2.5%. Further, the viability decrease (inhibition) in experiment [6] was 38.8%; in experiment [7], 8.6%. Besides, the inhibition in experiment [8] was 7.95%.
On to `CC(=O)N[C@@H](CS)C(=O)O`, for which, in experiment [1], the insulin secretion stimulation is 0.8%. In experiment [2], the viability decrease is -18.8%. Besides, the tube area decrease in experiment [3] is 18%. Moreover, the GLP1 secretion stimulation in experiment [4] was 0.7%. In experiment [5], the inhibition of viability was -0.95%. Besides, the viability decrease (inhibition) was 0.1% in experiment [6] and 7.4% in experiment [7]. Moreover, in experiment [8], the inhibition was -17.2%.
As to `CC1=CC(=O)c2ccccc2C1=O`, the insulin secretion stimulation in experiment [1] is -1.3%. In addition, the viability decrease in experiment [2] was 72.6% (active). In addition, the tube area decrease in experiment [3] was 26.3%. For the same compound, the GLP1 secretion stimulation in experiment [4] was -6%. Besides, the inhibition of viability in experiment [5] was 37.5%. Further, the viability decrease (inhibition) is 122% (active) in experiment [6] and 103% (active) in experiment [7]. For the same compound, in experiment [8], the inhibition is 12.5%.
For the compound `O=c1cc[nH]c(=S)[nH]1`, the insulin secretion stimulation in experiment [1] is -0.7%. Also, the viability decrease in experiment [2] is -5.7%. The tube area decrease in experiment [3] was 11.6%. For the same compound, the GLP1 secretion stimulation in experiment [4] was -6.9%. In addition, in experiment [5], the inhibition of viability is 1.83%. Moreover, the viability decrease (inhibition) is -9.6% in experiment [6] and -8.5% in experiment [7]. Also, the inhibition in experiment [8] is 13.5%.
For the compound `CNC[C@H](O)c1cccc(O)c1`, in experiment [1], the insulin secretion stimulation is 0%. In addition, in experiment [2], the viability decrease was -4.6%. Besides, the tube area decrease in experiment [3] is -2.9%. In addition, the GLP1 secretion stimulation in experiment [4] is 1.4%. Moreover, the inhibition of viability in experiment [5] was 3.8%. The viability decrease (inhibition) was 12.3% in experiment [6] and -9.9% in experiment [7]. Also, the inhibition in experiment [8] was 10.8%.
As for `CC(C)NNC(=O)c1ccncc1`, in experiment [1], the insulin secretion stimulation is -2.5%. Further, in experiment [2], the viability decrease was -3.15%. In experiment [3], the tube area decrease was 5.7%. Further, the GLP1 secretion stimulation in experiment [4] was 0.4%. Further, in experiment [5], the inhibition of viability was 4.9%. Also, the viability decrease (inhibition) in experiment [6] is 34.8%; in experiment [7], 7.6%. In addition, the inhibition in experiment [8] was -0.838%.
`Cc1cc(CC(=O)O)n(C)c1C(=O)c1ccc(Cl)cc1`: the insulin secretion stimulation in experiment [1] is 2.6%. For the same compound, in experiment [2], the viability decrease is -27.2%. Besides, the tube area decrease in experiment [3] was 15.1%. For the same compound, in experiment [4], the GLP1 secretion stimulation is -1.1%. In experiment [5], the inhibition of viability is 1.13%. For the same compound, the results for the viability decrease (inhibition) in experiment [6] and in experiment [7] were 14.7% and -17.6%, respectively. Also, the inhibition in experiment [8] was -4.85%.
Turning to `CCC1(C)CC(=O)NC1=O` (centres undefined), the insulin secretion stimulation in experiment [1] is 0%. In addition, the viability decrease in experiment [2] was -17.5%. In addition, in experiment [3], the tube area decrease was -2.9%. Moreover, in experiment [4], the GLP1 secretion stimulation is -2.3%. Further, in experiment [5], the inhibition of viability is -5.57%. In addition, the viability decrease (inhibition) in experiment [6] is -27.9%; in experiment [7], -7.1%. Also, the inhibition in experiment [8] is -0.667%.
`CCCCNc1ccc(C(=O)OCCN(C)C)cc1`: the insulin secretion stimulation in experiment [1] was 0%. Further, in experiment [2], the viability decrease is -26.9%. Besides, the tube area decrease in experiment [3] was 9.8%. Further, the GLP1 secretion stimulation in experiment [4] is 0.3%. Moreover, the inhibition of viability in experiment [5] is 18%. Further, the viability decrease (inhibition) in experiment [6] was 47%; in experiment [7], 3.1%. Also, in experiment [8], the inhibition was -7.63%.
For `COc1ccc(CN(CCN(C)C)c2ccccn2)cc1`, in experiment [1], the insulin secretion stimulation is 68.9% (active). Also, the viability decrease in experiment [2] was 3.3%. The tube area decrease in experiment [3] is 14.4%. In experiment [4], the GLP1 secretion stimulation was 1.2%. In addition, in experiment [5], the inhibition of viability is -7.7%. Further, the viability decrease (inhibition) in experiment [6] is 22.5%; in experiment [7], -34.8%. For the same compound, in experiment [8], the inhibition is 4.83%.
On to `CCN(CC)CCOC(=O)C(c1ccccc1)c1ccccc1`, for which the insulin secretion stimulation in experiment [1] is 13.6%. Besides, the viability decrease in experiment [2] is -6.6%. In addition, the tube area decrease in experiment [3] is 17.8%. In experiment [4], the GLP1 secretion stimulation is 0.6%. Further, in experiment [5], the inhibition of viability was 8.4%. For the same compound, the viability decrease (inhibition) was -5.9% in experiment [6] and 5.6% in experiment [7]. Also, in experiment [8], the inhibition is -7.73%.
